Experimental data from the supplement of paper PMC6555819.

Columns and labels:
Test in all cases: PBM binding z-score (relative to random genomic background probes); higher = stronger binding; sequences stand for … in GC…GCGATTGACAGCGTAGAATGAAGG
[1] = tested on: FXR:RXRa (NR concentration 270 nM, RXRa partner concentration 90 nM)
Summary of the method: (§1)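 Regression normalization was applied to scanned fluorescence from custom Agilent 4×180K protein-binding microarrays. Before scanning, arrays were incubated 1 h with ligand-free nuclear receptor dimers, and binding was detected with antibodies against each partner (one per run). Binding z-scores use the random background probes as reference.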

[2] = tested on: LXRa:RXRa (NR concentration 270 nM, RXRa partner concentration 90 nM)
Summary of the method: as §1

[3] = tested on: LXRa homodimer (NR concentration 270 nM)
Summary of the method: as §1

[4] = tested on: LXRb:RXRa (NR concentration 270 nM, RXRa partner concentration 90 nM)
Summary of the method: as §1

[5] = tested on: LXRb homodimer (NR concentration 270 nM)
Summary of the method: as §1

[6] = tested on: PPARa:RXRa (NR concentration 270 nM, RXRa partner concentration 90 nM)
Summary of the method: as §1

[7] = tested on: PPARg:RXRa (NR concentration 180 nM, RXRa partner concentration 90 nM)
Summary of the method: as §1

[8] = tested on: PPARg:RXRa 270nM:90nM, anti-RXR (NR concentration 270 nM, RXRa partner concentration 90 nM)
Summary of the method: as §1

[9] = tested on: PPARg:RXRa 30nM:10nM, anti-RXR (NR concentration 30 nM, RXRa partner concentration 10 nM)
Summary of the method: as §1

[10] = tested on: PPARg:RXRa 90nM:30nM, anti-RXR (NR concentration 90 nM, RXRa partner concentration 30 nM)
Summary of the method: as §1

[11] = tested on: PPARg:RXRa DBDmut IVT, anti-RXR (DBD mutation: RXRa K156A/R161A, NR concentration 270 nM, RXRa partner concentration 90 nM)
Summary of the method: as §1

[12] = tested on: PPARg:RXRa IVT, anti-PPARg (NR concentration 270 nM, RXRa partner concentration 90 nM)
Summary of the method: as §1

[13] = tested on: PPARg DBDmut:RXRa IVT, anti-PPARg (DBD mutation: PPARg1 K132A/R137A, NR concentration 270 nM, RXRa partner concentration 90 nM)
Summary of the method: as §1

[14] = tested on: PPARg DBDmut IVT, anti-PPARg (DBD mutation: PPARg1 K132A/R137A, NR concentration 270 nM)
Summary of the method: as §1

[15] = tested on: PPARg homodimer (NR concentration 180 nM)
Summary of the method: as §1

[16] = tested on: PXR:RXRa (NR concentration 270 nM, RXRa partner concentration 90 nM)
Summary of the method: as §1

[17] = tested on: PXR homodimer (NR concentration 270 nM)
Summary of the method: as §1

[18] = tested on: RARa:RXR (NR concentration 270 nM, RXRa partner concentration 90 nM)
Summary of the method: as §1

[19] = tested on: RARa homodimer (NR concentration 270 nM)
Summary of the method: as §1

[20] = tested on: RARb:RXRa (NR concentration 270 nM, RXRa partner concentration 90 nM)
Summary of the method: as §1

Row | Sequence | PBM binding z-score [1] | PBM binding z-score [2] | PBM binding z-score [3] | PBM binding z-score [4] | PBM binding z-score [5] | PBM binding z-score [6] | PBM binding z-score [7] | PBM binding z-score [8] | PBM binding z-score [9] | PBM binding z-score [10] | PBM binding z-score [11] | PBM binding z-score [12] | PBM binding z-score [13] | PBM binding z-score [14] | PBM binding z-score [15] | PBM binding z-score [16] | PBM binding z-score [17] | PBM binding z-score [18] | PBM binding z-score [19] | PBM binding z-score [20]
1 | CCGAATGGGGCATAAGGTTACCATAAGCCAGCCC | 0.489 | 2.03 | -0.224 | 0.966 | -0.843 | 2.15 | 2.29 | 3.95 | 1.7 | 3.62 | 0.417 | 1.24 | -1.29 | -1.15 | 0.844 | 0.477 | -0.466 | 1.55 | -0.315 | 1.79
2 | ATCTCTATGTAAAGATAGTTCAGTGAATGCAAAT | -0.132 | 0.583 | 0.163 | 0.261 | 0.232 | 0.222 | 0.759 | 0.0606 | 0.319 | 0.173 | -0.623 | -0.061 | 0.754 | 1.67 | 0.106 | 0.604 | 0.457 | 0.433 | 0.866 | 0.242
3 | CCGACTGGGGAATAAGGTTACCATAAGCCAGCCC | 0.215 | 1.7 | -0.22 | 0.69 | -0.763 | 1.35 | 1.09 | 1.47 | 0.215 | 1.03 | 1.7 | 1.42 | -0.845 | -0.915 | 0.47 | 0.362 | 0.0229 | 1.11 | -0.12 | 0.793
4 | TCTTGTAGATAAAAGGTTAAGAAAGCCGAAGCCT | 1.26 | 1.93 | -0.0435 | 1.85 | 0.124 | 3.26 | 3.62 | 5.64 | 4.77 | 5.98 | 2.1 | 1.64 | 0.235 | 0.63 | 1.07 | 1.4 | 0.0184 | 1.84 | 0.655 | 1.91
5 | ATATGTAGGTTAAGGTTCATTCAGGTTGGTTCGC | 3.46 | 3.69 | 3.61 | 3.2 | 0.826 | 5.83 | 10.6 | 9.42 | 8.81 | 10.9 | 7.08 | 7.48 | 4.12 | 3.24 | 3.29 | 4.08 | 5.13 | 3.48 | 1.87 | 2.21
6 | ACTTACGGGTCAACGAGGTTATAGCTCGCGTATA | 7.28 | 5.05 | 0.77 | 4.4 | 0.524 | 5.72 | 5.51 | 5.57 | 2.36 | 4.17 | 3.43 | 4.16 | 1.04 | 0.353 | 3.06 | 5.45 | 2.82 | 5.16 | 0.0894 | 4.36
7 | CCAACTGGGCCATTCAGAGGTCATTGATCATATG | 3 | 4.24 | 6.53 | 3.67 | 0.435 | 3.9 | 2.89 | 3.16 | 0.622 | 2.16 | 5.18 | 4.66 | 0.485 | -0.774 | 4.42 | 5.05 | 2.64 | 4.72 | 0.73 | 3.02
8 | TCTTGTAGATCAAGCAGTTTAAGAAAGCCTGAGT | 0.227 | 0.026 | -0.29 | 0.14 | -0.263 | 0.321 | -0.75 | 1.11 | 2.54 | 2.03 | 1.32 | 0.194 | 0.902 | -0.105 | -0.414 | 0.133 | -0.14 | 0.0935 | -0.0919 | -0.137
9 | CAAACTAGGTCACAGAGGTCAAAGGCCGTGCGTA | 7.21 | 6.33 | 6.87 | 5.9 | 1.61 | 6.36 | 10.5 | 8.37 | 7.41 | 8.58 | 8.7 | 8.85 | 6.92 | 3.61 | 5.45 | 6.54 | 10.8 | 7.58 | 2.81 | 5.22
10 | AGATGTAGGTTAGCTGGGGTCATTCAGACTAGGC | 4.46 | 5.57 | 2.58 | 4.53 | 1.17 | 4.85 | 5.03 | 4.61 | 2.17 | 3.72 | 5.87 | 5.76 | 1.86 | 0.481 | 2.31 | 6.19 | 3.97 | 5.41 | 0.958 | 3
11 | CTCGAAAGGTCGGTTTAGGTGAGTATACGGATAA | 2.13 | 1.54 | -0.093 | 1.7 | 0.329 | 2.44 | 0.282 | 1.04 | -0.0408 | 0.683 | 0.133 | 0.896 | 0.666 | 0.13 | 1.29 | 1.51 | 0.344 | 1.64 | 0.736 | 2.66
12 | GTACCAACGTGAATAGGTCGTTGATGAGTAGGCG | -0.282 | -0.216 | -0.491 | -0.2 | -0.829 | 0.267 | 0.588 | -0.017 | -0.124 | -0.176 | -0.261 | -0.148 | -0.62 | -0.461 | -0.374 | -0.0666 | -0.401 | 0.105 | -0.122 | -0.00783
13 | ATATGTAGGTTACATCCTGGTCATTCAGGCTATG | 0.666 | 2.03 | 0.602 | 1.28 | 0.798 | 3.16 | 5.21 | 4.44 | 2 | 3.57 | 7.08 | 7.21 | 2.2 | 2.23 | 0.657 | 0.747 | 0.205 | 1.05 | 0.992 | 1.11
14 | GCAGACAGGTGAAACGCAGGTATCTCAGGGTGGC | -0.22 | -0.184 | -0.68 | -0.253 | -1.19 | 0.544 | 0.481 | 0.0316 | -0.675 | -0.473 | 0.78 | 0.498 | -0.724 | -0.85 | -0.577 | -0.328 | -0.634 | 0.112 | -0.595 | 0.463
15 | ATCTCTAGGTAAGACTCAGTTCAGTTAAGAACGC | 0.593 | 0.555 | 0.553 | 0.321 | 1.02 | 0.229 | 0.0463 | 0.424 | 0.445 | 0.237 | 2.13 | 1.36 | 0.719 | 0.801 | 1.1 | 1.11 | 1.83 | 0.499 | 1.6 | 0.431
